An excerpt weighted towards active compounds, which were near 9.4% of everything screened.
FLuc modulator – firefly luciferase modulation, counter-screen for miR-21 project. AID 588342. 360,000 compounds, 6.9% hits. purified FLuc, Km substrates, luminescence inhibition. Potency, µM (highest dose often 57.5 µM), without a hit: top-dose activity change, negative = inhibition, actives largely listed as inhibitors. P08659;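 further: plate controls were vehicle for no effect and reference inhibitor for full effect; nearly all actives have a fitted effect of over 55% in size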
Target sequence (P08659 whole entry, looked up): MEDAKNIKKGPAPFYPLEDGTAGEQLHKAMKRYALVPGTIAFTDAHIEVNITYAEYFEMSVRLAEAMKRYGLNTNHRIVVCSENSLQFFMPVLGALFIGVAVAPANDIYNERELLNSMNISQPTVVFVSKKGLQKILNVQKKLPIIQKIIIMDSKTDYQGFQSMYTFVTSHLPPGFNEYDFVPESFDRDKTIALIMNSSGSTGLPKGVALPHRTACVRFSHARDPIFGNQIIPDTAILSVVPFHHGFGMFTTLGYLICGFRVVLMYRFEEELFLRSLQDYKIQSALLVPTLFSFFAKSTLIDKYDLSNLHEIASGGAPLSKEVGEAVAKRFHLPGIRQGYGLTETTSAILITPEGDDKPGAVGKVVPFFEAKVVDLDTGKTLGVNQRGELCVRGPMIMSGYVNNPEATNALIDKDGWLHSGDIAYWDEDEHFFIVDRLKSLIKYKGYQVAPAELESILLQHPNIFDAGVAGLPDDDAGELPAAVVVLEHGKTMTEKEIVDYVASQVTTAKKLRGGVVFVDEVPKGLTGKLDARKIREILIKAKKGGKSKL
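Purified P. pyralis luciferase, 10 nM final, with Km-level 10 uM D-luciferin and 10 uM ATP in 50 mM Tris acetate pH 7.5, 10 mM Mg acetate, 0.01% Tween-20, 0.05% BSA; 6-point qHTS titration about 60 µM downward; luminescence read.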
Rab9 promoter act – Rab9 promoter activation; Huh7 Rab9 promoter-luciferase reporter, luminescence, 24 h; 320,000 compounds, 2.8% hits; AID 485297; Potency, µM (doses to about 9.22 µM), for inactives: at the highest dose activation, negative = inhibition, actives largely listed as activators; further: % of control where 0% means no effect; nearly all actives have a fitted effect of over 60% in size
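Huh7 cells stably carrying Rab9 promoter–luciferase reporter, plated 1500 cells/well, compound added after 2 h and incubated 24 h at 37 °C; luciferase luminescence then read after 10 min with detection reagent.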
ELG1 genotox – genotoxicity induction in ELG1-luciferase HEK293T cells; HEK293T ELG1-luciferase reporter, luminescence, 16 h; Potency, µM (doses to about 46 µM), for the others: at the highest dose activity change, positive = activation, usual class: activators; 330,000 compounds, 1.3% hits; further: % of control where 0% means no effect; nearly all actives have a fitted effect of over 60% in size
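16 hr compound incubation (37 °C, 5% CO2) of HEK293T cells carrying luciferase-tagged ELG1; luciferase then measured by ONE-Glo luminescence after 30 min at RT.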
ELG1 repair inh – ELG1-dependent DNA repair inhibition | HEK293T ELG1-luciferase reporter, luminescence, 16 h; DNA damage induced by 5-fluorouridine | Potency, µM (highest dose often 46.1 µM), inactives show at the highest dose activity change, negative = inhibition, usual class: inhibitors | 330,000 compounds, 2.3% hits | AID 504467; further: on the % scale 0 is the no-effect control and ±100 the full control effect; nearly all actives have a fitted effect of over 55% in size
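DMSO vehicle served as the neutral condition. Each well held 2,000 cells given 5-fluorouridine plus compound; after 16 hr at 37 °C/5% CO2, ONE-Glo was added and luciferase measured 30 min later.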
SMN2 splice up – enhancers of SMN2 splice variant expression. AID 1458. 210,000 compounds, 2.8% hits. Potency, µM (top dose mostly 46.1 µM), without a hit: at the top dose activity change, positive = activation, most hits filed as activators. HEK293 SMN2-luciferase splicing reporter, luminescence, 30-36 h; further: % of control where 0% means no effect; nearly all actives have a fitted effect of over 55% in size
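qHTS luciferase splicing reporter: luminescence rises when SMN2 exon 7 is included in transfected HEK293 cells. Compound exposure lasted 30-36 h at 37C, with 4.5 mM final sodium butyrate as control, followed by a ONE-Glo read.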
NPC1 prom act – activates the NPC1 promoter. Huh7 NPC1 promoter luciferase reporter, 24 h. Potency, µM (titrated, usually from 9.22 µM), for the others: at the top dose activation, hits mostly activators. 320,000 compounds, 2.4% hits. AID 485313; further: % of control where 0% means no effect; nearly all actives have a fitted effect of over 60% in size
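Huh7 reporter cells (NPC1 promoter driving luciferase) are dosed with compound for 24 h at 37 °C, 5% CO2; luciferase detection reagent is then added and luminescence measured after 10 min at ambient temperature.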
Active calls of the source: *; ? = inconclusive; . = no result shown; [ ] = another dose, or the depositor's remark. The call rests on the fitted dose curve; in most records, active means well fitted curve in the direction sought with a large enough effect; inconclusive means small, poorly fitted or top-dose-only effect, or another doubt; inactive means no such curve, though single readings can be large; an effect the other way counts as inactive or inconclusive. Potency means the concentration at half of the fitted maximal effect.

SMILES	FLuc modulator	Rab9 promoter act	ELG1 genotox	ELG1 repair inh	SMN2 splice up	NPC1 prom act
Cc1ccc(-n2nc3c(N4CCC(C(=O)NCCC(C)C)CC4)nnc(C)c3c2C)cc1	-7%	.	.	.	.	.
NCC1O[C@@H](OC2C(N)C[C@H](N)[C@@H](O[C@H]3OC(CO)C(O)C(N)C3O)C2O)C(O)C(O)C1O (some centres not stated)	.	.	.	.	5%	.
COc1cccc(CNC(=O)CCNS(=O)(=O)c2ccc3c(c2)CCCC(=O)N3)c1	6%	.	.	.	.	.
Cc1cc(C)c2c(N)c(C(=O)Nc3ccc(C)c(C)c3)sc2n1	1.7µM*	0.63µM*	1.2µM*	?	.	1µM*
O=C(CNc1cccc(S(=O)(=O)N2CCCC2)c1)Nc1cccc(C(F)(F)F)c1	.	.	-2%	9.2µM*	.	.
CCOC(=O)CNC(=O)CSc1nnc(NC(=O)c2ccccc2Cl)s1	11µM*	?	?	?	?	24%
COC(=O)C1=C(C)NC2=C(C(=O)c3ccccc32)C1c1cccc(OC)c1 (configuration not stated)	-3%	14%	4%	-4%	.	-1%
Nc1ccc(Oc2ccc3c(c2)C(=O)N(CC2CCCO2)C3=O)cc1 (configuration not stated)	9.5µM*	?	?	?	.	?
O=C(O)C(=O)Nc1nc(-c2ccc3c(c2)OCCO3)cs1	9.5µM*	2%	16%	?	.	-2%
Cc1cccc(C(=O)Nc2ccccc2C(=O)Nc2ccc(C(=O)O)cc2)c1	6.7µM*	9%	9%	?	.	-3%
Clc1ccc(-c2ccc(C=Nc3ccc(N4CCOCC4)cc3)o2)cc1	4.8µM*	1%	0%	5%	-33%	2%
CCCn1c(-c2ccc(F)cc2)nc2c(N3CCCN(Cc4ccccc4)CC3)nc(C)nc21	.	.	.	.	-27%	.
COc1cccc(C(=O)Oc2ccc3ccc(O)cc3c2)c1	6µM*	4%	1%	5%	.	0%
C/C(=N/OCO/N=C(\C)c1ccccc1)c1ccccc1	13%	-4%	2%	?	253%	0%
CCOc1ccc(/C=C/C(=O)c2ccccc2)cc1OC	4.3µM*	?	?	?	1%	?
COc1ccc(-c2cc(C(=O)Nc3cc(S(=O)(=O)N4CCOCC4)ccc3N3CCOCC3)c3ccccc3n2)cc1	?	13%	-14%	4.1µM*	-16%	2%
CC(C)(C)CNC(=O)c1cccc2c1C(=O)c1ccc(N3CCCC3)cc1S2(=O)=O	.	.	-5%	16µM*	.	.
CC(=O)c1sc(-c2ccc(Cl)cc2)cc1N	?	13%	?	15%	.	4%
Cc1ccc(NC(=O)Nc2ccon2)cc1Cl	19µM*	23%	3%	24%	.	21%
COc1ccc(C)cc1S(=O)(=O)NCC(c1cccs1)S(=O)(=O)c1ccc(C)cc1 (configuration not stated)	-4%	.	.	.	.	.
O=C(Nc1cc(Cl)cc(Cl)c1)c1ccc(F)c(S(=O)(=O)N2CCCCCC2)c1	-4%	.	.	.	.	.
COc1ccc2c(c1)cc1c(=O)n(CC(=O)NC3CCCCC3)nc(C)n12	-3%	.	.	.	2%	.
CCOc1ccc(/C=N/Nc2ccccn2)cc1	1.2µM*	0.5µM*	2.3µM*	?	1.6µM*	1.3µM*
CN1CCN(c2ccc(-c3cccc(NC(=O)COc4ccc(Cl)cc4)c3)nn2)CC1	1.1µM*	2µM*	2.1µM*	?	.	2.8µM*
O=C(COc1ccc(F)cc1)Nc1nc2c(s1)CCCC2	27µM*	?	?	?	.	?
O=C(CN1C(=O)c2ccccc2S1(=O)=O)c1ccc(O)c(O)c1	-3%	?	7%	?	.	18%
Cc1nnc(NC(=O)c2cccc(F)c2)s1	?	1%	14%	?	10%	2%
COc1ccccc1C(=O)Nc1ccc2c(c1)nc(CN1CCCCC1)n2C	?	6%	1%	-12%	-12%	1%

Source: PubChem BioAssay (National Center for Advancing Translational Sciences (NCATS))
